From the supplement of paper PMC11732987, “Enantioselective OTUD7B fragment discovery through chemoproteomics screening and high-throughput optimisation” (Communications Chemistry, 2025)

Assays:
Experiment in all cases: log2 ratio of Biotin-Ahx-Ub-VS probe labelling (fragment/DMSO); higher = less target engagement (more negative = stronger competition), active = hit call of the paper (q ≤ 0.05, log2 ratio ≤ -1)
Conditions in all cases: compound concentration: 200 uM; treatment time: 3 h
USP9X = USP9X (UniProt Q93008)
In short: (§1)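 Labelled DUBs from HEK293T lysate were NeutrAvidin-enriched, digested with LysC and trypsin, and run by diaPASEF LC-MS/MS. Before that, each 495 µg sample in Tris/CHAPS/IGEPAL buffer with protease inhibitors was treated in triplicate with fragment at 200 µM or vehicle for 3 h, then with Biotin-Ahx-Ub-VS at 0.5 µM final for 1 h. Values are average log2 ratios of fragment over vehicle by unpaired t-test, based on global-median-normalised Spectronaut label-free quantities from proteins with ≥2 unique peptides.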

UniProt O00487 = biological target: UniProt O00487
In short: as §1

UniProt O00507 = biological target: UniProt O00507
In short: as §1

UniProt P51784 = biological target: UniProt P51784
In short: as §1

UniProt Q5T2D3 = biological target: T1, UniProt Q5T2D3
T1 sequence (whole entry): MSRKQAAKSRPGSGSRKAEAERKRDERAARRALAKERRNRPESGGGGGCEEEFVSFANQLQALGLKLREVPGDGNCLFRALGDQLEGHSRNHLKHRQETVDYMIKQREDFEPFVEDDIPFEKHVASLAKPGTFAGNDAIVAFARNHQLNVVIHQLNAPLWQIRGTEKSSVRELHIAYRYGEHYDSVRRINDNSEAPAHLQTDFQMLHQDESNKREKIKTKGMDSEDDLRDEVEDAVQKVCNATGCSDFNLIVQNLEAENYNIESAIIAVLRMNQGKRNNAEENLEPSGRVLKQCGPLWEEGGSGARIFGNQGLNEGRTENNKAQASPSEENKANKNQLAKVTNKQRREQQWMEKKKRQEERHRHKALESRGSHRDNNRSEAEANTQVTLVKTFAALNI
In short: as §1

UniProt Q8TE49 = biological target: T2, UniProt Q8TE49
T2 sequence (whole entry): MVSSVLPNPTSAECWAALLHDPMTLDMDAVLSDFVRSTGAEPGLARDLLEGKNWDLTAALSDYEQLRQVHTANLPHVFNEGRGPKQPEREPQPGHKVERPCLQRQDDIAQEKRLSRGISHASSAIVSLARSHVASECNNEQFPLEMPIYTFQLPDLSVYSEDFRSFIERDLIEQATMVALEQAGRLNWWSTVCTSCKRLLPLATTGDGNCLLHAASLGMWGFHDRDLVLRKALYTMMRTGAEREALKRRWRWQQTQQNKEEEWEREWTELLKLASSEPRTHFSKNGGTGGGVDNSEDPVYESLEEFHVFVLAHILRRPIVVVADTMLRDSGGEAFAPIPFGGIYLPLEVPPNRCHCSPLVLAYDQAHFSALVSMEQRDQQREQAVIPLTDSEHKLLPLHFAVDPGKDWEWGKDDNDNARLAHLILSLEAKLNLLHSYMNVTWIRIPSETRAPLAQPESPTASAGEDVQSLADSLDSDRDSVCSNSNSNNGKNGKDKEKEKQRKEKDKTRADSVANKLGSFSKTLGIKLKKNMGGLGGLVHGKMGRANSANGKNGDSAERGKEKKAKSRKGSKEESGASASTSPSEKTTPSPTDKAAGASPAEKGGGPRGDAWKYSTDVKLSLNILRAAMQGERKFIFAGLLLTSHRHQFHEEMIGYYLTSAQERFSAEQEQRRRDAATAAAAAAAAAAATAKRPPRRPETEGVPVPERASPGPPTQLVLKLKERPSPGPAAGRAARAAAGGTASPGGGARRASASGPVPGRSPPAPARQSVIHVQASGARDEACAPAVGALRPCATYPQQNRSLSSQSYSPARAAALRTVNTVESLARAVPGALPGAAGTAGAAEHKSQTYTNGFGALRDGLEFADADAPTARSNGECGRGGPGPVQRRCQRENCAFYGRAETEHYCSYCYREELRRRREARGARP
In short: as §1

UniProt Q9P2H5 = biological target: T3, UniProt Q9P2H5
T3 sequence (whole entry): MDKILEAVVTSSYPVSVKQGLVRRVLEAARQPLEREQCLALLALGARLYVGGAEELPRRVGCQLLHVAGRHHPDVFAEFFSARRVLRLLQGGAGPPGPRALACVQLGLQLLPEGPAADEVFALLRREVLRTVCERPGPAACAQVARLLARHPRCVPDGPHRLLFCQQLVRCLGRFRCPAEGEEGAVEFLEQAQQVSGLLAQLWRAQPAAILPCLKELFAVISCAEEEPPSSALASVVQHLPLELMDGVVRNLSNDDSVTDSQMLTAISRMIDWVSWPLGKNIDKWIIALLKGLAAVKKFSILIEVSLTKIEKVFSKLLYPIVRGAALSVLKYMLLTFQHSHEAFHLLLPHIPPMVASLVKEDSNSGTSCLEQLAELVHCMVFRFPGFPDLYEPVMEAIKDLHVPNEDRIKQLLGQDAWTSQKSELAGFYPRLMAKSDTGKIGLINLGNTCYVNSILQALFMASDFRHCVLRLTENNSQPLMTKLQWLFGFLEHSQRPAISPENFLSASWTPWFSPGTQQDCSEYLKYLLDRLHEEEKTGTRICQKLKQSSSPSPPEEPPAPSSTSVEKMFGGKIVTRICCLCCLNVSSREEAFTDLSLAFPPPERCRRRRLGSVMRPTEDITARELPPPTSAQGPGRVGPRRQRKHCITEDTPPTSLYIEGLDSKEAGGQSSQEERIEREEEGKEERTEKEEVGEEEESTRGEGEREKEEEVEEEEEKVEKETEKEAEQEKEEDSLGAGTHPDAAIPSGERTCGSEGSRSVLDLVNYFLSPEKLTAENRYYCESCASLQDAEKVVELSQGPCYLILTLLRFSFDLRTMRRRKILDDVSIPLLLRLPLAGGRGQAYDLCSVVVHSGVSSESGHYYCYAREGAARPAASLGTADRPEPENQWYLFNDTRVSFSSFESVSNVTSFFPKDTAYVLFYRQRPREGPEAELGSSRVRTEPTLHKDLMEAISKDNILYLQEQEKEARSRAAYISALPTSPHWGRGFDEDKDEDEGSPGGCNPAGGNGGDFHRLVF
In short: as §1

UniProt Q9UGI0 = biological target: T4, UniProt Q9UGI0
T4 sequence (whole entry): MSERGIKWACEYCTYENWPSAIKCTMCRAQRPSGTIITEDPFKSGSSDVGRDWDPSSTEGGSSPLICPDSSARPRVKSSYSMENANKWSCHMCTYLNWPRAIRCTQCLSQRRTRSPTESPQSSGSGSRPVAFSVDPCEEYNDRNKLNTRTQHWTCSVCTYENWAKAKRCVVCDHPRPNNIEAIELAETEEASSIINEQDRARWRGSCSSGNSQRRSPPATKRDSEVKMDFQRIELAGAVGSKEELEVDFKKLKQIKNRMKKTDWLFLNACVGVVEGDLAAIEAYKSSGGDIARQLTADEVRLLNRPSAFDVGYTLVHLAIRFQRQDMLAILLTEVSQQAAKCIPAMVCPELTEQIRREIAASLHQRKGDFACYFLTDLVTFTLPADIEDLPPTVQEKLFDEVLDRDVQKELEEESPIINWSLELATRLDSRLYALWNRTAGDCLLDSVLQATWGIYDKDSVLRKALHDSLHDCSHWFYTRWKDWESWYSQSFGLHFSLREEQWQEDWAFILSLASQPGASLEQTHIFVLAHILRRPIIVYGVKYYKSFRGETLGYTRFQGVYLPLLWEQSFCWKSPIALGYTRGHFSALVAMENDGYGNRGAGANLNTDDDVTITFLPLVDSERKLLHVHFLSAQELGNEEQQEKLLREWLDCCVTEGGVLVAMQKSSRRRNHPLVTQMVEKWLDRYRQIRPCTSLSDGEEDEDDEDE
In short: as §1

YOD1 = biological target: T5, YOD1 (UniProt Q5VVQ6)
T5 sequence (whole entry): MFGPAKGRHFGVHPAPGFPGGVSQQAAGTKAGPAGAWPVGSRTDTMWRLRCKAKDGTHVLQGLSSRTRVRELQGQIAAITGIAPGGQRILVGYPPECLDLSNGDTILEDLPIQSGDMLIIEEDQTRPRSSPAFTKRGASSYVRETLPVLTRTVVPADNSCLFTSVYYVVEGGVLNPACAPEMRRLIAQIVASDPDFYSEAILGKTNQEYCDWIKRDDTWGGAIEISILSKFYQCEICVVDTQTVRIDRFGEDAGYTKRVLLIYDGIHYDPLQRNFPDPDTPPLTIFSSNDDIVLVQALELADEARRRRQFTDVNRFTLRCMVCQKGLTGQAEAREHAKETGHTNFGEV
In short: as §1

Measured: log2 ratio of Biotin-Ahx-Ub-VS probe labelling

USP9X, sequence (Q93008 whole entry, the tested form may be a part): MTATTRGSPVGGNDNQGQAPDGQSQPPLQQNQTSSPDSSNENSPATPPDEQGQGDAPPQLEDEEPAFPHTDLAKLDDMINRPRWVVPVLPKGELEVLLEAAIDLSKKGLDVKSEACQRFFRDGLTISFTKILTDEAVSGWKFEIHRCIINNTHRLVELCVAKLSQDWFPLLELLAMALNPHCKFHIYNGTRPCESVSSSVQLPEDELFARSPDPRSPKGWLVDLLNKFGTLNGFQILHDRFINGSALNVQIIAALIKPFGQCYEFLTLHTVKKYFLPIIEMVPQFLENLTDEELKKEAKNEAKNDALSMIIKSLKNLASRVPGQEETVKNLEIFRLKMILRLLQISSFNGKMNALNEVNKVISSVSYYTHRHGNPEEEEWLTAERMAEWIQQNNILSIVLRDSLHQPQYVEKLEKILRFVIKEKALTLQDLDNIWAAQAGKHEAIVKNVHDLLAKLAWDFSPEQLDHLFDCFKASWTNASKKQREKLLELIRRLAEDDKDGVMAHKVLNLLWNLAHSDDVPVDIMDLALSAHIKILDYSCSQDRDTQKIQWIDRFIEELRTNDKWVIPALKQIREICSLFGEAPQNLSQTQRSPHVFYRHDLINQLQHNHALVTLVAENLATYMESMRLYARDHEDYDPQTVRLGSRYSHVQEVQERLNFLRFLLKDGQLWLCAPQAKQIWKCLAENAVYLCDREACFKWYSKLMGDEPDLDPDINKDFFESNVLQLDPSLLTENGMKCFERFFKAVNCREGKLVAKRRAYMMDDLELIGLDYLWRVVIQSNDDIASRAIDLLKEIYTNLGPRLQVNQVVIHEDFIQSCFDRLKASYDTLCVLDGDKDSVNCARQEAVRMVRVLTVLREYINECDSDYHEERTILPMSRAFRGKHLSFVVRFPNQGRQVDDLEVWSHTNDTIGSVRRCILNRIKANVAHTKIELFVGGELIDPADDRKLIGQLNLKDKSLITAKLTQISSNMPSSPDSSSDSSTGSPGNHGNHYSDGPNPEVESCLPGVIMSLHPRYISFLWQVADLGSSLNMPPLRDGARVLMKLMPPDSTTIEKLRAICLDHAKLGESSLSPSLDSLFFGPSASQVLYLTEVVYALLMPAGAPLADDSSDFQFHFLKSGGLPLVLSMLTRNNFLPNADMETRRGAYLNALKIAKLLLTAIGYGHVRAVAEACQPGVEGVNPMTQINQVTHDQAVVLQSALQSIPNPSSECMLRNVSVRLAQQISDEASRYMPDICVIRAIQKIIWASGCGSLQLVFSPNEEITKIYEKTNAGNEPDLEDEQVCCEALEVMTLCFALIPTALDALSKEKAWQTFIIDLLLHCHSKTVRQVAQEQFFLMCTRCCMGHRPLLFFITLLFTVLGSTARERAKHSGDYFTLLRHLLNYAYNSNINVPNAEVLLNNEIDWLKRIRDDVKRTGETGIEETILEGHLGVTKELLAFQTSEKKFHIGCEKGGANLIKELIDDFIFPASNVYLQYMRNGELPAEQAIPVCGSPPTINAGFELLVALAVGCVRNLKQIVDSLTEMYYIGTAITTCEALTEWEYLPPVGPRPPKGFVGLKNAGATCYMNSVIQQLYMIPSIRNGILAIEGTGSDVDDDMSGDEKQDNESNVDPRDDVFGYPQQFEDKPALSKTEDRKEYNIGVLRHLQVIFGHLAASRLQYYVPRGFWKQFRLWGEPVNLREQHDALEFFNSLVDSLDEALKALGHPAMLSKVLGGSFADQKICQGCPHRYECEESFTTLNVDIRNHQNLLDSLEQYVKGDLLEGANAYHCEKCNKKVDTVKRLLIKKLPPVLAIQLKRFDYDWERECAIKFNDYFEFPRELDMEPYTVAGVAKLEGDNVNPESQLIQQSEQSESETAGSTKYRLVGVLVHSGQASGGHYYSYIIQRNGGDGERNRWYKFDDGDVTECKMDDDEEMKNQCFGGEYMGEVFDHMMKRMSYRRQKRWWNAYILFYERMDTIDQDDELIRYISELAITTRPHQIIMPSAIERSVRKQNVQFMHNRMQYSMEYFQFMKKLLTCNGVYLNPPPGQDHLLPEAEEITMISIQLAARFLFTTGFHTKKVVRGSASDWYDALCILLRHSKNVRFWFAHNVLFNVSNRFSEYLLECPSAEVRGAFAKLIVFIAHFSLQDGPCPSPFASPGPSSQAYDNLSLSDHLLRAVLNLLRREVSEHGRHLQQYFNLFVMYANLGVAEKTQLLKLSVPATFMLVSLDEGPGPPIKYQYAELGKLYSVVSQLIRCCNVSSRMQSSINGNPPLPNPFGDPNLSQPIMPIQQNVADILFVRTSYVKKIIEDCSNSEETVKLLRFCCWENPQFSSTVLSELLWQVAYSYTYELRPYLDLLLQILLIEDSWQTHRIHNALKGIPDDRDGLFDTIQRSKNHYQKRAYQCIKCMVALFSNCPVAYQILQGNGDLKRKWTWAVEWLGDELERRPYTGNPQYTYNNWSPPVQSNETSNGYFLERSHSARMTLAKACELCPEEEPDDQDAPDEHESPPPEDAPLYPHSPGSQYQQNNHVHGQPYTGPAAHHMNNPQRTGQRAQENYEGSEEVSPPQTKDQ
UniProt P51784, sequence (P51784 whole entry): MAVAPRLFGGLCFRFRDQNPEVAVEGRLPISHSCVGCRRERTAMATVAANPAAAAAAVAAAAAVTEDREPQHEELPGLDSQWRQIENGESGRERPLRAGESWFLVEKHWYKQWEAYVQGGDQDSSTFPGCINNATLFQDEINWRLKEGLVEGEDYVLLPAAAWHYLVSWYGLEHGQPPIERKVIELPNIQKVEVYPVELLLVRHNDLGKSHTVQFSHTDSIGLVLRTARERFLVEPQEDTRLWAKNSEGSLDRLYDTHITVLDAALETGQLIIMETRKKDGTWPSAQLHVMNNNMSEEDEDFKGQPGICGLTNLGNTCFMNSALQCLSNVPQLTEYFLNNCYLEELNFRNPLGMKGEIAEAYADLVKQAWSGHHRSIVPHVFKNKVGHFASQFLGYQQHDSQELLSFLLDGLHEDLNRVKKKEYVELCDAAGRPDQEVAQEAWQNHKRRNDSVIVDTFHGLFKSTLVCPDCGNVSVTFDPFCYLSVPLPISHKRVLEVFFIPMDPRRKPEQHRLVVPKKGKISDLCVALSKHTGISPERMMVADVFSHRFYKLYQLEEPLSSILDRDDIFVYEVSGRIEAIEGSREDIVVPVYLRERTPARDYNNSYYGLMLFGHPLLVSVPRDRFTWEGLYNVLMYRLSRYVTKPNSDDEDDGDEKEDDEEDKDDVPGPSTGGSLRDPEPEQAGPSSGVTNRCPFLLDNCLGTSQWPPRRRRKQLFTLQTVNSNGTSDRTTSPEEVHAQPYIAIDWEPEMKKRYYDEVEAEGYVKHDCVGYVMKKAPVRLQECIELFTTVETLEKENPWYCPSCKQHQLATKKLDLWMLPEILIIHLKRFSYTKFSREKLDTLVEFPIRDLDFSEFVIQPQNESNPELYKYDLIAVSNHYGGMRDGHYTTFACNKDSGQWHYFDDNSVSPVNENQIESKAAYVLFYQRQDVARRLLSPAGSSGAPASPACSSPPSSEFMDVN
UniProt O00487, sequence (O00487 whole entry): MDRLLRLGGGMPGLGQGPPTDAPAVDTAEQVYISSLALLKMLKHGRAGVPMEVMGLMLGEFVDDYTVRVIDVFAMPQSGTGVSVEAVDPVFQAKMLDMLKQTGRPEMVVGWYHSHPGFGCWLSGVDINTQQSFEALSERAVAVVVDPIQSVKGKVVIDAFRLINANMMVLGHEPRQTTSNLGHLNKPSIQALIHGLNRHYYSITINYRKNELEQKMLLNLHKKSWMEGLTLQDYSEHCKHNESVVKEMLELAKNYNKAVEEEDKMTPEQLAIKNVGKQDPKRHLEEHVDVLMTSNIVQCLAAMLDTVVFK

CC(c1ccccc1)N(C)C(=O)CCl (centres undefined)
inactive: USP9X -0.115 | UniProt O00487 -0.0533 | UniProt O00507 -0.143 | UniProt P51784 -0.169 | UniProt Q5T2D3 -0.0617 | UniProt Q8TE49 -0.555 | UniProt Q9P2H5 -0.0284 | UniProt Q9UGI0 -0.295 | YOD1 0.101
